Screening results (PubChem)
A selection: hits, their analogues and other compounds. The true share with any hit is near 11%.
HTT aggregate: reduces HttQ103-GFP aggregates in PC12 cells | PC12 HttQ103-GFP aggregates, Acumen cytometry, 40 h | Potency, µM (titrated, usually from 46.1 µM), for the others: top-dose activity change, negative = inhibition, actives largely listed as inhibitors | 220,000 compounds, 1.1% hits; note: potency is the fitted concentration of half-maximal effect; % is set by controls: 0 for no effect and ±100 for the full control effect; nearly all actives have a fitted effect of over 60% in size
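Huntingtin Q103 exon 1–GFP aggregates in induced PC12 cells (100 nM tebufenozide) were quantified by cytometry from lysates, with compounds dosed in titration.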
PNC inhibitor: perinucleolar compartment assembly inhibition; PC3M PTB-GFP, PNC prevalence imaging, 16 h; stronger effect = lower value; activity change (PNC), negative = inhibition, % at 10 µM; 140,000 compounds, 3.1% hits; AID 2417;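 active = readout at or below -70, meaning at least 70% loss of cells showing the perinucleolar compartment, a nuclear body marking cancer cells; inconclusive = readout between -30 and a set limit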;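 note: plate controls were DMSO wells for no effect and camptothecin positive control wells for full effect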
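Read-out is percentage of cells bearing a perinucleolar compartment, from automated 20x imaging of fixed, Hoechst-stained PC3M PTB-GFP cells. Cells were seeded 4 h, then exposed 16 h to compound (23 nl of library stock) in duplicate plates.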
HPGD inh: blocks human HPGD enzyme activity; P15428; purified HPGD, NADH fluorescence kinetic, PGE2 substrate; Potency, µM, for inactives: at the highest dose activity change, negative = inhibition, hits mostly inhibitors; 150,000 compounds, 4.3% hits; active = well fitted inhibition curve with a large enough effect, not every such curve was filed as active; inconclusive = small, poorly fitted or top-dose-only effect, or another doubt; inactive = no such curve, though single readings can be large or run the other way; note: potency is the fitted concentration of half-maximal effect; % is set by controls: 0 for no effect and ±100 for the full control effect
Target sequence (P15428 whole entry, looked up): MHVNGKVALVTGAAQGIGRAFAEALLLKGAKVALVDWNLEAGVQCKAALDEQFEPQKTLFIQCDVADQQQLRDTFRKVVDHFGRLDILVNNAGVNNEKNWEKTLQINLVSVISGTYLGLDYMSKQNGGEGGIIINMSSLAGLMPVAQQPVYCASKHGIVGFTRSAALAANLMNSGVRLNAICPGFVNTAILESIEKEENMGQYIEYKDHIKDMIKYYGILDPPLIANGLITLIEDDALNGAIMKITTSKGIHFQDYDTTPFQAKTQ
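NADH formation kinetics: reaction with 30 uM PGE2 and 1 mM NAD+ (final), 20 nM enzyme, Tris-HCl pH 8 with Tween 20, after 15 min compound preincubation at room temperature. Fluorescence change, last versus first of five reads.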
HTT ATP protect: Huntington cell model cytoprotection by ATP luminescence; PC12 HTT-Q103 induced, cytoprotection, ATP luminescence, 40 h; Potency, µM (doses to about 56.4 µM), without a hit: cytoprotection (ATP increase), hits mostly activators; 230,000 compounds, 0.14% hits; AID 1471; note: potency is the fitted concentration of half-maximal effect; % of control where 0% means no effect; nearly all actives have a fitted effect of over 45% in size
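Huntington model: PC12 line, ecdysone-inducible HTTQ103 exon1–GFP, tebufenozide 100 nM. Test articles in a dose series. Endpoint luminescence from cellular ATP.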
ALDH1A1 block: inhibitors of human aldehyde dehydrogenase 1A1. P00352. 220,000 compounds, 7.3% hits. Purified ALDH1A1, NADH fluorescence, propionaldehyde substrate. AID 1030. Potency, µM (titrated, usually from 75.3 µM), for inactives: at the top dose activity, negative = inhibition, usual class: inhibitors; active = well fitted inhibition curve with a large enough effect, not every such curve was filed as active; inconclusive = small, poorly fitted or top-dose-only effect, or another doubt; inactive = no such curve, though single readings can be large or run the other way;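 note: potency is the fitted concentration of half-maximal effect; plate controls were no enzyme wells and a reference inhibitor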
CBFb RUNX1 block: CBF-beta/RUNX1 interaction disruption. AlphaScreen CBFb-His/RUNX1-biotin binding, biochemical. Potency, µM (top dose mostly 59.8 µM), inactives show at the highest dose activity, negative = inhibition, hits mostly inhibitors. 230,000 tested, under 10 active. Q01196+Q13951; note: % of control where 0% means no effect
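CBFb-His/RUNX1-biotin, 30 nM each, preincubated 20 min RT; compound 15 min RT; Ni + streptavidin beads 50 ng each, 90 min RT; AlphaScreen read.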
Starred values were filed as active, the others as inactive; u = inconclusive; x = not tested or not shown; [ ] = dose if it differs, or a comment. Unless noted, calls come from the whole dose curve; as a rule, active = well fitted curve in the direction sought with a large enough effect; inconclusive = small, poorly fitted or top-dose-only effect, or another doubt; inactive = no such curve, though single readings can be large; an effect the other way counts as inactive or inconclusive.

SMILES	HTT aggregate	PNC inhibitor	HPGD inh	HTT ATP protect	ALDH1A1 block	CBFb RUNX1 block
COc1ccc(NC(=O)c2ccc(CNc3c(NC4CCCCC4)c(=O)c3=O)cc2)cc1OC	-5.3%	-24.1	17.8µM*	-0.7%	-13.0%	-2.3%
Cc1ccc(N=Cc2c(C)[nH]n(-c3nc4ccccc4[nH]3)c2=O)cc1	3.3%	-81.5*	-16.0%	x	-4.8%	u
COc1ccc(C2C(C(=O)c3sc(C)nc3C)=C(O)C(=O)N2CCN(C)C)cc1OC (centres undefined)	-24.7%	-122.4*	-11.1%	-2.4%[10 µM]	u	6.3%
COC(=O)[C@H]1C[C@@H]1[C@H](NC(=O)c1cc(C)nn1C)c1ccccc1	x	x	0.5%	10.1%	u	-8.2%
COc1ccc2cc3[n+](cc2c1OC)CCc1cc2c(cc1-3)OCO2	u	35.7	-14.5%	u	-10.3%	u
O=C(c1ccco1)N1CCN(C2CCCC2)CC1	8.6%	-101.2*	-13.6%	-5.6%	-6.5%	-2.0%
N#Cc1ccccc1NC(=O)Nc1ccc(Cl)cc1	6.1%	-109.4*	-14.3%	3.8%	u	1.7%
C/C(=C\C(=O)OCCCCCCCCC(=O)O)C[C@@H]1OCC(C[C@H]2O[C@H]2[C@@H](C)[C@H](C)O)[C@@H](O)[C@H]1O (some centres undefined)	x	x	x	x	x	24.0%
Cc1ccc(NC(=O)c2cccc(OCc3c(C)noc3C)c2)cc1S(=O)(=O)Nc1ccccc1Cl	u	u	u	6.5%[0.074 µM]	-5.3%	-8.8%
Cc1nc(-c2ccc(-n3nncc3-c3ccco3)cc2)cs1	-3.6%[9.22 µM]	x	x	-1.6%[10 µM]	25.1µM*	-0.5%
O=C(CSc1nnc(-c2ccccc2Cl)o1)Nc1ccc2c(c1)OCCO2	-13.2%	-13.3	-9.8%	15.2%[10 µM]	20µM*	11.9%
CNC(=O)/C(C#N)=C/c1ccc(-c2ccc(OC)cc2[N+](=O)[O-])o1	-17.4%	14.6	7.08µM*	-19.7%[10 µM]	0.3%	8.8%
CCCC(c1nnnn1CC(=O)OCC)N(Cc1cc2ccc(C)cc2[nH]c1=O)C1CCCC1 (centres undefined)	-11.0%	36.4	-16.8%	-4.3%	u	5.3%
Cc1cc(-c2nn(-c3ccccc3F)cc2CN2CCC(C(N)=O)CC2)c(C)s1	-15.7%[9.22 µM]	x	x	-17.6%[10 µM]	2.0%	19.0%
CCOc1cc(NC(=S)Nc2ccccc2OC)c(OCC)cc1NC(=O)c1ccccc1C	3.2%	-108.8*	u	-29.4%	u	u
CCOC(=O)c1c(NC(=O)CSc2cccc[n+]2[O-])sc(C(=O)Nc2ccccc2)c1C	12.0%	x	x	-45.6%[10 µM]	28.2µM*	-0.2%
COc1ccc(NC(=O)N2CC3(CCN(C(=O)c4ccc(OC)cc4)CC3)C2)cc1	x	x	-6.3%	-10.0%	-6.0%	x
CCCCCCCCCCCCCCCCCCCCCC(=O)Nc1ccn([C@@H]2O[C@H](CO)[C@@H](O)[C@@H]2O)c(=O)n1	-22.9%	x	x	-22.5%	x	x
Cc1ccc(C2C(C(=O)c3sc(C)nc3C)=C(O)C(=O)N2CCN(C)C)o1 (centres undefined)	u	43.8	-23.5%	3.7%[10 µM]	u	3.9%
CCOc1ccccc1C(=O)NCc1ccc2c(c1)OCO2	-24.3%	54.6	3.98µM*	23.6%	2.6%	0.5%
O=C(CSc1nc2ccccc2nc1SCC(=O)N1CCCCC1)N1CCCCC1	-11.2%	-19.7	2.51µM*	-9.2%	9.6%	2.4%
O=c1cc(N2CCOCC2)oc2c(-c3ccccc3)cccc12	x	x	-20.5%	-106.1%	-5.9%	u
O=[N+]([O-])c1ccc(Cl)c(CNc2ncnc3c2ncn3[C@@H]2CCCCO2)c1	x	x	3.55µM*	9.5%[10 µM]	-9.0%[13.5 µM]	x
COC(=O)c1cc(OC)c(OC)c(OC)c1[N+](=O)[O-]	-18.9%[9.22 µM]	x	x	u	x	4.0%
N#Cc1ccc(NC(=O)COC(=O)CNC(=O)C2CCCCC2)cc1	0.3%[9.22 µM]	-104.8*	-10.3%	8.6%	0.0%	-1.1%
Cc1cc(=O)[nH]c(SCc2cccc(Br)c2)n1	-10.0%	11.7	14.1µM*	4.2%	-8.1%	5.6%
COc1ccc(C)cc1NC(=O)C(NCC1CCCO1)c1ccccc1 (centres undefined)	18.3%	-16.7	-0.9%	19.8%[10 µM]	17.8µM*	2.2%
